Source: PubChem (National Center for Advancing Translational Sciences (NCATS))
DT40 TDP1 CPT: DT40-hTDP1 cell growth loss with CPT; chicken DT40 Tdp1-/-;hTDP1 cells + 20 nM CPT, ATP luminescence, 48 h; Potency, µM (highest dose often 46.2 µM), usual class: inhibitors; 12% of 420,000 active; AID 686979; note: nearly all actives have a fitted effect of over 55% in size
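Chicken DT40 Tdp1-/- cells stably complemented with human TDP1 were seeded at 400 cells/well in medium containing 20 nM camptothecin, exposed to pin-transferred compounds, and grown at 37 °C for at least 48 hr. Viability was read as ATP luminescence.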
TDP1 cell noCPT: qHTS for Inhibitors of human tyrosyl-DNA phosphodiesterase 1 (TDP1): qHTS in cells in absence of CPT; 15% of 420,000 active; DT40 Tdp1-/- hTDP1 cells, no CPT, ATP luminescence, 48 h; AID 686978, 2013; Potency, µM (series often up to 46.2 µM), usual class: inhibitors; note: nearly all actives have a fitted effect of over 55% in size
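A cellular qHTS used chicken DT40 cells lacking endogenous Tdp1 but carrying stably transfected human TDP1. Compounds were applied without camptothecin, and cell growth kinetics were judged by ATP-dependent luminescence after ≥48 hr.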
TDP1 inh: inhibitors of human tyrosyl-DNA phosphodiesterase TDP1; Q9NUW8; recombinant TDP1, AlphaScreen DNA substrate cleavage; Potency, µM (doses to about 130 µM), hits mostly inhibitors; 0.28% of 350,000 active; note: nearly all actives have a fitted effect of over 40% in size
Target sequence (Q9NUW8 whole entry, looked up): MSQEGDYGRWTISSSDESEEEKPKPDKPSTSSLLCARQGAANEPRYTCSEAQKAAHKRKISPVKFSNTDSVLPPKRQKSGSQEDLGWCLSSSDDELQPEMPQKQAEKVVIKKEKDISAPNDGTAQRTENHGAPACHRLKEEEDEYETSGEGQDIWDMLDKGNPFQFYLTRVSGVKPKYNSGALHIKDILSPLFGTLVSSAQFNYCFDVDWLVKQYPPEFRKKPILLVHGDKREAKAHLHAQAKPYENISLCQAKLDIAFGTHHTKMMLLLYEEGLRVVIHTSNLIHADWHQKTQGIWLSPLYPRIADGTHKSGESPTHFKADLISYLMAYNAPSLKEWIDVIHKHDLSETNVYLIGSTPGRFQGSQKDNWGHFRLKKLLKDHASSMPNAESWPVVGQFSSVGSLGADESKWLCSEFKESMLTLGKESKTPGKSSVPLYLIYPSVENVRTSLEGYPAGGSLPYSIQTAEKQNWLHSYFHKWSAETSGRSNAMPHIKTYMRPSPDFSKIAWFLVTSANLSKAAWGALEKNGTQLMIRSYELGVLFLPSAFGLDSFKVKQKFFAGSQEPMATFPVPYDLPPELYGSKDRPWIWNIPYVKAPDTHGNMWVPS
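Tdp1 1 nM final; 15 min RT w/ cpd; substrate 15 nM, 5 min; beads 10 ug/ml, 10 min; AlphaScreen read. Neg ctrl: no enzyme.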
HepG2 tox: kills HepG2 cells in TGF-b inhibitor counter-screen; HepG2 CAGA-GFP viability, ATP luminescence, 18 h; Potency, µM (titrated, usually from 46.1 µM), actives largely listed as cytotoxic; 0.76% of 410,000 active; AID 588856
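HepG2 CAGA-GFP cells (1000/well, DMEM with 1% FBS) received compound, then TGF-beta at 500 pg/mL final, and were incubated 18 hours at 37 degrees C. Viability was read by CellTiter-Glo luminescence. Media-only wells were set as complete cell-killing and DMSO as no toxicity.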
IL1B secr inh: inflammasome signaling inhibition, IL-1 beta readout. activity change, % at 57.5 µM. 4.7% of 360,000 active. THP-1 LPS/ATP IL-1B secretion, AlphaLISA, 16 h; stronger effect = lower value. AID 743279; in the data active = activity change below about -50%; inconclusive = mostly about -30% to -49%
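Secreted IL-1B measured by AlphaLISA bead assay after 16 h compound exposure of THP-1 cells; compounds (final up to 57.5 uM) added 1 h before LPS (250 ng/mL) and ATP (1.25 mM) stimulation; lower signal means less secretion.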
TGFb SMAD3 inh: TGF-b pathway inhibition | HepG2 CAGA-GFP TGF-b/SMAD3 reporter, GFP fluorescence, 18 h; TGF-beta stimulated, 500 pg/mL final | Potency, µM (highest dose often 46.1 µM), hits mostly inhibitors | 1.2% of 410,000 active | AID 588855; note: nearly all actives have a fitted effect of over 65% in size
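Per well, imaged GFP fluorescence of HEPG2 CAGA-GFP cells gives the signal; cells get compound, then TGF-beta (500 pg/mL final), 18 h at 37 degrees C; %Activity versus -TGF-beta and +DMSO controls.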
Hits are given with their value; 0 = inactive; ? = inconclusive; - = not tested or not shown; [ ] = remark or other dose. Rows were chosen to be rich in hits. Some 19% of all compounds tested hit in one or more screens of this group. Unless noted, calls come from the whole dose curve; as a rule, active = well fitted curve in the direction sought with a large enough effect; inconclusive = small, poorly fitted or top-dose-only effect, or another doubt; inactive = no such curve, though single readings can be large; an effect the other way counts as inactive or inconclusive.

SMILES | DT40 TDP1 CPT | TDP1 cell noCPT | TDP1 inh | HepG2 tox | IL1B secr inh | TGFb SMAD3 inh
CC1CN(S(=O)(=O)c2cc(C(=O)N3CCCCC3C)ccc2Cl)CC(C)O1 (stereo unspecified) | 0 | 1.8µM | 0 | 0 | 0 | 0
Cc1nc(OCC(C)C)c2sc3nc4c(cc3c2n1)COC(C)(C)C4 | ? | 20.6µM | - | 0 | 0 | 0
CCCSc1nc2c(c(=O)[nH]1)C(c1ccc(F)cc1F)CC(=O)N2 (stereo unspecified) | ? | ? | 0 | 0 | - | 0
COc1cccc(OCC(=O)NNC(=O)c2ccc3ccccc3c2)c1 | 0 | 0 | 0 | 0 | 0 | 0
C(=C\c1ccnc2ccccc12)/c1ccc2ccccc2n1 | 7.1µM | 7.9µM | - | 0 | - | ?
COc1ccccc1OCCC(=O)OCCN1C(=O)c2ccccc2C1=O | 0 | 0 | 0 | 0 | 0 | 0
COC(=O)c1[nH]c2c(c1C)C(=O)CC(c1cc(OC)ccc1OC)C2 (stereo unspecified) | 3.26µM | 2.91µM | 0 | 0 | 0 | 0
CN(C)c1ccc(O)c2c1CC1CC3[C@@H](N(C)C)C(=O)C(C(N)=O)=C(O)[C@]3(O)C(=O)C1=C2O (stereo partly specified) | 8.2µM | 3.7µM | - | 0 | 0 | 0
CCc1ccc(CNC(=O)CCCN2C(=O)c3cccnc3Oc3ccc(Cl)cc32)cc1 | 21µM | 18µM | 0 | 0 | - | 0
Cc1c(C)n2c(SCC(=O)Nc3cccc4ccccc34)nnc2[nH]c1=O | 0 | ? | 0 | 0 | 0 | 0
CCOC(=O)C1=C(C)c2ccccc2OC1(CC)C(=O)OCC (stereo unspecified) | ? | ? | 0 | 0 | 0 | 0
CCCNC(=O)c1c(NC(=O)c2ccc(C)cc2)sc2c1CCCCC2 | ? | 0 | - | 0 | - | 0
Cc1c(CCNC(=O)c2ccc(C(C)(C)C)cc2)sc2nc(-c3ccc(F)cc3)nn12 | 14.6µM | 13µM | 0 | 0 | - | 0
NCCCNCCCCNCCCNC(=O)CCc1ccc(O)cc1 | - | - | 0[21 µM] | - | - | -
OCCN1CCN(CC(O)COCCOc2ccc(Br)cc2)CC1 (stereo unspecified) | ? | 23µM | 0 | 0 | 0 | 0
COc1ccc(NC(=O)C2Cc3c(-c4cccc(F)c4)ccnc3O2)cn1 (stereo unspecified) | ? | 16µM | - | 0 | 0 | 0
CCc1cccc(NC(=O)Cn2c3[n+](c4ccc(C(F)(F)F)cc42)CCCCC3)c1 | ? | 16.4µM | 0 | 0 | -68.3 | 0
O=C(Nc1ccc(SC(F)F)cc1)c1ccc2nccnc2c1 | ? | ? | 0 | 0 | -97 | 0
CN1C[C@@H]2C(c3ccccc3)C3(c4ccccc4)CC2(C3)[C@H]1c1ccccc1 (stereo partly specified) | 26µM | ? | 0 | 0 | 0 | 0
O=C(Nc1cc(F)ccc1F)N1CCC(CN2CCCC2)CC1 | 0 | 0 | 0 | 0 | - | 0
Cc1ccc(CCNC(=O)c2oc(=O)c3ccccc3c2-c2ccc(C)cc2)cc1 | ? | 23µM | 0 | 0 | - | ?
COc1cc(/C=C2\C(=N)N3N=CSC3=NC2=O)cc(Br)c1OC(=O)c1ccco1 | ? | 0 | 0 | 0 | 0 | 0
Cc1coc2c1c(C)cc1oc(=O)c(CC(=O)N[C@@H](C)C(=O)O)c(C)c12 | 0 | 0 | - | 0 | 0 | 0
CCOC(=O)Cn1c(=O)n(C2CCCCC2)c2nc(-c3ccc(OCC)cc3)nc(C(N)=O)c21 | - | - | 0 | 0 | - | 0
Cc1ccccc1-c1ccc(C(=O)Nc2cccc(F)c2)o1 | ? | 20.6µM | 0 | 0 | ? | 0
SMILES | DT40 TDP1 CPT | TDP1 cell noCPT | TDP1 inh | HepG2 tox | IL1B secr inh | TGFb SMAD3 inh
Cc1cc(C)c(NC(=S)NC(=O)c2ccc(-c3ccccc3)cc2)c(C)c1 | ? | 21µM | 0 | 0 | 0 | 0
CC(=O)NC(C(=O)O)C(C)(C)SN=O (stereo unspecified) | 0 | 0 | 0 | - | - | -
CO[C@H]1COC(=O)C/C=C\[C@H](C)[C@@H](NS(=O)(=O)c2ccc(C)cc2)COC(=O)C/C=C\[C@@H]1C | - | - | 0[21 µM] | - | - | -
Cc1nc2ccc(NC(=O)CCS(=O)(=O)c3ccccc3)cc2s1 | 0 | 0 | 0 | 0 | 0 | 0
CN1CCN(S(=O)(=O)c2cccc(C(=O)Nc3ccccc3N3CCCCC3)c2)CC1 | ? | ? | - | 0 | 0 | 0
Nc1nnc(SCC(=O)Nc2cccc(F)c2)s1 | 0 | 0 | - | 0 | - | 0
COc1ccc(OC)c(CNC(=O)c2ccc3c(c2)c(C)c(C)n3Cc2ccc(Cl)cc2)c1 | 16µM | ? | 0 | 0 | - | ?
CCCCCCN=C1CC(C)(C)CC(=O)/C1=C(/O)CCC | ? | 16.4µM | 0 | 0 | ? | ?
COc1ccccc1N1CCN(c2ccnc3cc(Cl)ccc23)CC1 | 2.6µM | 4.6µM | 0 | 0 | 0 | 0
COc1ccc(NC(=O)c2ccc3nc(C)c(N(C)C(=O)CCc4ccccc4)n3c2)cc1OC | ? | ? | - | 0 | 0 | 0
Cc1ccc(-c2nnc(OCC3CCCO3)c3ccccc23)cc1 (stereo unspecified) | ? | 18µM | 0 | 0 | -66 | 0
Cc1cc(Cl)ccc1NC(=S)NCc1ccccc1Cl | ? | 26µM | 0 | 0 | 0 | ?
Cc1ccc(S(=O)(=O)N2CCCCC2CCNC(=O)C(=O)NCCc2ccco2)cc1 (stereo unspecified) | 2.9µM | 4.1µM | 0 | 0 | 0 | 0
CCN(CC)S(=O)(=O)c1cnccc1N1CCN(c2cccc(Cl)c2)CC1 | ? | 16.4µM | 0 | 0 | -68.7 | ?
Cc1cc(C)n(-c2nc3cc(Cl)ccc3nc2Nc2ccc(C)c(F)c2)n1 | 0 | 0 | 0 | 0 | - | 0
